Results taken from PubChem BioAssay (NCATS).
Results filed as inconclusive are left out. Where a call stands in place of a potency, no number is given. Active and inactive are the calls of the source. Unless noted, calls come from the whole dose curve; as a rule, active = well fitted curve in the direction sought with a large enough effect; inconclusive = small, poorly fitted or top-dose-only effect, or another doubt; inactive = no such curve, though single readings can be large; an effect the other way counts as inactive or inconclusive.

Experiments:
[1] = P-glycoprotein substrates identified in KB-8-5-11 adenocarcinoma cell line, qHTS therapeutic library screen (AID 1346987); note: nearly all actives have a fitted effect of over 65% in size; note: potency is the fitted concentration of half-maximal effect
Summary of the method: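 P-gp-mediated resistance screen: KB-8-5-11 cells treated 72 h with compounds in dose-response. CellTiter-Glo viability.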

[2] = target: Atrial natriuretic peptide receptor 1 (Homo sapiens) (UniProt P16066); assay: Natriuretic polypeptide receptor (hNpr1) antagonism - Pilot screen (AID 1347049; calls by dose curve;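 note: agonist-evoked cGMP luminescence read 20 min after hNppA addition; series mostly up to about 58 µM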)
Chain of Atrial natriuretic peptide receptor 1 (Homo sapiens) (P16066 whole entry, looked up): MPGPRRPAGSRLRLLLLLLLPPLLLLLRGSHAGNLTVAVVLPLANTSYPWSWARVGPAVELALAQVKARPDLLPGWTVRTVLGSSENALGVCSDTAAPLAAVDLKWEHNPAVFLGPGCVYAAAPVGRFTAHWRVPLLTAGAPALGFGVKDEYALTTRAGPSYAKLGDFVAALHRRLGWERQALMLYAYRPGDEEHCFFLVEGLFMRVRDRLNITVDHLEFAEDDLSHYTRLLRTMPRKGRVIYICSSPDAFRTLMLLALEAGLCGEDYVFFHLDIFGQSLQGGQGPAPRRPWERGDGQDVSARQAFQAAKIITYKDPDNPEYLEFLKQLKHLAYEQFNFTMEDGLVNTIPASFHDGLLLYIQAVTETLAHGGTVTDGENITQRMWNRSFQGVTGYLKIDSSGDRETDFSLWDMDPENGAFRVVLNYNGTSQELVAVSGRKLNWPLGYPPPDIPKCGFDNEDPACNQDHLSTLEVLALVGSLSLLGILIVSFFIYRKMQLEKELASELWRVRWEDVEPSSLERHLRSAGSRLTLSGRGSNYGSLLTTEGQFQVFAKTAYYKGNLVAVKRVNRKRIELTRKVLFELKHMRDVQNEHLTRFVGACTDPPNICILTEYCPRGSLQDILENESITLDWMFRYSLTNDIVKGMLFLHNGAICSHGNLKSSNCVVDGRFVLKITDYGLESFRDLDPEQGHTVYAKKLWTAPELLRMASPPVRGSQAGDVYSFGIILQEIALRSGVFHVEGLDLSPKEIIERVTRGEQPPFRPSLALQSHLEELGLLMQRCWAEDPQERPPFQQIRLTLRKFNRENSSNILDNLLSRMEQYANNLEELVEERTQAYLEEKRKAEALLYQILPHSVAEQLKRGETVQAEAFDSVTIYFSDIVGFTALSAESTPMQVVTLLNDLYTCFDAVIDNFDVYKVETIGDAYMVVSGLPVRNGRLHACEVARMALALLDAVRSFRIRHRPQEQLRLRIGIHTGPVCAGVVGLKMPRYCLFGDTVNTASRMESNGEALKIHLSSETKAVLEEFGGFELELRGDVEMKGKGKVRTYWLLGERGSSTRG
Summary of the method: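 Readout is cGMP-driven firefly luciferase luminescence in HEK293 cells carrying hNpr1 and a PDE5-domain GloSensor, read before and 20 min after 0.1 nM hNppA stimulation. Cells had 2% substrate reagent for 2 h and test compound for 30 min.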

[3] = target: Atrial natriuretic peptide receptor 2 (Homo sapiens) (UniProt P20594); assay: Natriuretic polypeptide receptor (hNpr2) antagonism - Pilot subtype selectivity assay (AID 1347050; calls by dose curve; note: potency is the fitted concentration of half-maximal effect)
Chain of Atrial natriuretic peptide receptor 2 (Homo sapiens) (P20594 whole entry, looked up): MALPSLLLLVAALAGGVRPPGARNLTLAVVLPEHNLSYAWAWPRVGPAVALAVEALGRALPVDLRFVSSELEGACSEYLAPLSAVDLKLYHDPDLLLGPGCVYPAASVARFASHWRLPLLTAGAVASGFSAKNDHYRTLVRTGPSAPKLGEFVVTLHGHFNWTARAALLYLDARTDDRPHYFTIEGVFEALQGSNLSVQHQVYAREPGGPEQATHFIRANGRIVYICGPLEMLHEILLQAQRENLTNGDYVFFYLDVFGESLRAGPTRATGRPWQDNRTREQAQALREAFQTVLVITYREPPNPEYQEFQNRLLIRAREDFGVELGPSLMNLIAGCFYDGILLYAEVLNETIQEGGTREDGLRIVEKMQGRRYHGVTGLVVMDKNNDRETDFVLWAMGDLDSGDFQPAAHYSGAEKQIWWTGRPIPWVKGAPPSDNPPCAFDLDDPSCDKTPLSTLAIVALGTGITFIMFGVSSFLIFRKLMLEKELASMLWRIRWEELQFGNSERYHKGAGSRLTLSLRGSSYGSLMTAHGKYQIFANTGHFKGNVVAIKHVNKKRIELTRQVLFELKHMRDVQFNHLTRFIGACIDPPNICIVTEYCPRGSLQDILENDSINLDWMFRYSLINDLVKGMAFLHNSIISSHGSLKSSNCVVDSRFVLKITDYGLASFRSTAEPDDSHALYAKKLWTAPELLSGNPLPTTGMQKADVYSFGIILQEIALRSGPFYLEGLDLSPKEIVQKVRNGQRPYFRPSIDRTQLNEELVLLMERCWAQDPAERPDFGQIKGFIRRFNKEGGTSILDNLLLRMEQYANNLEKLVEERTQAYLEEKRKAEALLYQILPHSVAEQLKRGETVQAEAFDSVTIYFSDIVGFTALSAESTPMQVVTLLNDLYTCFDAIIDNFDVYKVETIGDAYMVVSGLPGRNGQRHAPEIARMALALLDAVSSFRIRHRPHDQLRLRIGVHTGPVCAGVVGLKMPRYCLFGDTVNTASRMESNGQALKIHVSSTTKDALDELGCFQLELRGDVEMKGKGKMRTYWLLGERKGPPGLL
Summary of the method: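 Pilot selectivity screen against hNpr2: HEK293 cGMP-sensor cells are treated with LOPAC1280 compounds, then with hNppC peptide at 1 nM final. The cGMP-driven luminescence change over 20 min at room temperature is the read-out.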

[4] = target: Parathyroid hormone/parathyroid hormone-related peptide receptor (Homo sapiens) (UniProt Q03431); assay: qHTS for PTHR1 Agonists: Optimization Screen against the NCGC LOPAC library (AID 1347079);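 note: GloSensor cAMP luminescence in HEK-293 GP2 cells expressing human PTHR1 with IBMX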
Chain of Parathyroid hormone/parathyroid hormone-related peptide receptor (Homo sapiens) (Q03431 whole entry, looked up): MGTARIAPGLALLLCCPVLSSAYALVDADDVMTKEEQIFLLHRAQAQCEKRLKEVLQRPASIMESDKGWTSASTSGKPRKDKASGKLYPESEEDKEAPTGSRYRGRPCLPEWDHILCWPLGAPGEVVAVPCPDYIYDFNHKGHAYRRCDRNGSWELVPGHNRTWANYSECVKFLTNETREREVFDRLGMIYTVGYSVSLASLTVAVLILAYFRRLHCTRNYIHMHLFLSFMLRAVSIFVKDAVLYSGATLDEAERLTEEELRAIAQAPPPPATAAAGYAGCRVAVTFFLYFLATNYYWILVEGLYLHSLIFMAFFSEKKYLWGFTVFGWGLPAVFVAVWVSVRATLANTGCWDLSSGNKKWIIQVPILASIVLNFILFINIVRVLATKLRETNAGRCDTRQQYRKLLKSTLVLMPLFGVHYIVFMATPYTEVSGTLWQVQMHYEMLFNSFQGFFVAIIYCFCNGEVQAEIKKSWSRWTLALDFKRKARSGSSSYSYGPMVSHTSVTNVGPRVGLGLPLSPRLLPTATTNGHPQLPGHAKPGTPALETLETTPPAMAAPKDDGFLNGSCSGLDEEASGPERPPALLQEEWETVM
Summary of the method: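 Compounds were tested across a qHTS titration. PTHR1-expressing GP2 cells report cAMP rises via GloSensor luminescence after 1 hr compound exposure at 37C with IBMX present.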

[5] = target: T1, Tyrosine-protein phosphatase non-receptor type substrate 1 (Homo sapiens) + Leukocyte surface antigen CD47 (Homo sapiens) (UniProt P78324+Q08722); assay: CD47-SIRPalpha protein protein interaction - LANCE assay qHTS validation (AID 1347057; active = well fitted curve in the direction sought with a large enough effect in the signal ratio, with a control signal flat, not every such curve was filed as active; the % refers to the signal ratio; note: series mostly up to about 38 µM)
T1 sequence (P78324 whole entry, looked up): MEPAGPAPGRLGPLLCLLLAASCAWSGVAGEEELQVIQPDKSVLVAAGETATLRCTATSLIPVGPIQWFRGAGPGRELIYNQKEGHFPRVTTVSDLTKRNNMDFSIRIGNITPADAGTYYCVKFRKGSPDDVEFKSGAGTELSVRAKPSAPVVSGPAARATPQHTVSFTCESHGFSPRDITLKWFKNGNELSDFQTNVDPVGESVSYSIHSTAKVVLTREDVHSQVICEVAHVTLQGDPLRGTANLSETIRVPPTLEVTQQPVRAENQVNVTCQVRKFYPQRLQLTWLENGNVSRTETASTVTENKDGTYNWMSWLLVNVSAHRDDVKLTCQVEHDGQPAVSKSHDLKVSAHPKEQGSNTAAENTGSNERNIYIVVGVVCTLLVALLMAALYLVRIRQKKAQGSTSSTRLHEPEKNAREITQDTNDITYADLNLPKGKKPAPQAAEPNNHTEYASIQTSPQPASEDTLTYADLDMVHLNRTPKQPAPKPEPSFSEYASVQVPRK
T1 sequence (Q08722 whole entry, looked up): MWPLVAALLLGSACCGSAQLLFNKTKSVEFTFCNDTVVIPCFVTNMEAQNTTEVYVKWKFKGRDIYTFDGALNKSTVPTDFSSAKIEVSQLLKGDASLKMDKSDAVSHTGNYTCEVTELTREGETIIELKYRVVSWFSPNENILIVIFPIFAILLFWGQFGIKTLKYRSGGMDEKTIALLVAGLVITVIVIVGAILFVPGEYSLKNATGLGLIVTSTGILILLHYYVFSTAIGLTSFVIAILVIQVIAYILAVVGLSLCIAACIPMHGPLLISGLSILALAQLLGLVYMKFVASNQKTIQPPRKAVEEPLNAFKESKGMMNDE
Summary of the method: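 First, His-tagged CD47 and Eu-labelled anti-His antibody met the compound for 30 min; next, site-specifically biotinylated SIRPalpha was added for 30 min; finally streptavidin-APC was added before reading the TR-FRET ratio.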

[6] = target: T1, Tyrosine-protein phosphatase non-receptor type substrate 1 (Homo sapiens) + Leukocyte surface antigen CD47 (Homo sapiens); assay: CD47-SIRPalpha protein protein interaction - HTRF assay qHTS validation (AID 1347058; active = well fitted curve in the direction sought with a large enough effect in the signal ratio, not every such curve was filed as active; the % refers to the signal ratio;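 note: recombinant soluble extracellular CD47 with His tag and biotinylated SIRPalpha domains; series mostly up to about 38 µM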)
Summary of the method: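 TR-FRET read (Ch1/Ch2 ratio) of soluble extracellular CD47 and Avi-biotinylated SIRPalpha domains in PBS pH 7.4 with 0.05% IGEPAL; 7-point compound titration. Sequential 30 min room-temperature steps; non-biotinylated SIRPalpha as control inhibitor.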

[7] = target: T1, Tyrosine-protein phosphatase non-receptor type substrate 1 (Homo sapiens) + Leukocyte surface antigen CD47 (Homo sapiens); assay: CD47-SIRPalpha protein protein interaction - Alpha assay qHTS validation (AID 1347059);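 note: bead proximity luminescence from CD47 binding SIRPalpha after compound preincubation with SIRPalpha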
Summary of the method: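 Binding is measured by AlphaScreen proximity: Ni-NTA acceptor beads capture His-CD47, streptavidin donor beads capture biotin-SIRPalpha. Each of three additions (SIRPalpha with compound, CD47, beads) incubates 30 min at room temperature protected from light.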

[8] = qHTS of pediatric cancer cell lines to identify multiple opportunities for drug repurposing: Primary screen for SJ-GBM2 cells (AID 1347091); conditions: SJ-GBM2 viability, CellTiter-Glo luminescence, 48 h; note: potency is the fitted concentration of half-maximal effect
From the text: Drug repurposing or repositioning has been offered as a strategy for drug development in oncology programs. This approach has special potential for childhood cancers and other rare or orphan diseases, where the expected return on new drug development has been a disincentive to pharmaceuticals.
In this project we exploit the poly-pharmacology of drugs to discover new indications via phenotypic screening of a panel of 19 well-characterized cell lines derived from solid tumors seen in children and adolescents. The goal is to identify approved drugs with previously unrecognized anticancer properties that has the potential to reveal new mechanisms and biological processes involved in carcinogenesis or drug resistance. We employed a titration-based paradigm (quantitative high-throughput screening or qHTS), where all compounds were tested at multiple concentrations for their effect on cell viability. […] We screened the NIH Chemical Genomics Center (NCGC) Pharmaceutical Collection (NPC) and Mechanism Interrogation Plate (MIPE) small molecule collections of approved and investigational compounds against these cell lines; and measured metabolically active cells after 48 hours of compound treatment as a proxy for cell viability. […]
[1] Shen, M et al. Quantitative high-throughput phenotypic screening of pediatric cancer cell lines identifies multiple opportunities for drug repurposing. […]

[9] = qHTS of pediatric cancer cell lines to identify multiple opportunities for drug repurposing: Primary screen for Saos-2 cells (AID 1347097); conditions: Saos-2 viability, CellTiter-Glo ATP luminescence, 48 h; note: potency is the fitted concentration of half-maximal effect; nearly all actives have a fitted effect of over 40% in size
Summary of the method: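 CRCs from 8- or 11-point titrations (lowest final 0.59 nM NPC, 0.78 nM MIPE). Cell viability: CellTiter-Glo after 48 h incubation, 15 min room-temperature development, luminescence imaging.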

[10] = qHTS of pediatric cancer cell lines to identify multiple opportunities for drug repurposing: Primary screen for SK-N-SH cells (AID 1347098); conditions: SK-N-SH viability, CellTiter-Glo luminescence, 48 h; note: potency is the fitted concentration of half-maximal effect; nearly all actives have a fitted effect of over 65% in size
Summary of the method: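 Cells (500-1,000/well) rested 5 h, then received compounds for 48 h; metabolically active cells were measured by CellTiter-Glo luminescence. Final concentrations spanned up to 46 µM (MIPE, 11-point) or 0.59 nM-46 µM (NPC, 8-point) in primary screens, 11-point in follow-ups.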

C[C@H]1CC[C@@]2(OC1)O[C@H]1CC3[C@@H]4CC[C@@H]5C[C@@H](O[C@@H]6O[C@H](CO)[C@@H](O[C@@H]7O[C@@H](C)[C@H](O)[C@@H](O)[C@H]7O)[C@H](O)[C@H]6O[C@@H]6O[C@H](CO)[C@@H](O)[C@H](O)[C@H]6O)CC[C@]5(C)C4CC[C@]3(C)[C@H]1[C@@H]2C (stereo partly drawn)
outcome [1]: inactive [at 9.29 µM]

CC1(C)CC[C@]2(C(=O)O)[C@H](O)C[C@]3(C)C(=CCC4[C@@]5(C)CC[C@H](O[C@@H]6O[C@H](CO[C@@H]7OC[C@H](O)[C@H](O)[C@H]7O[C@@H]7OC[C@H](O)[C@H](O)[C@H]7O)[C@@H](O)[C@H](O)[C@H]6O)C(C)(C)C5CC[C@]43C)[C@@H]2C1 (stereo partly drawn)
outcome [1]: inactive [at 9.29 µM]

C[C@@H]1CC[C@]2(C(=O)O)CC[C@]3(C)C(=CCC4[C@@]5(C)CC[C@H](O)[C@](C)(C(=O)O)C5CC[C@]43C)C2[C@]1(C)O (stereo partly drawn)
Potency [1]: inactive

Cc1cn2cc(C(=O)N(C)CCO)cc(NC3CCOc4cccc(C)c43)c2n1 (stereo not drawn)
Potency [1]: inactive

COc1cc(C(=O)NCC2(N(C)C)CCCC2)cc(OC)c1OCc1ccccc1
Potency [1]: inactive

CCOc1ccc(-n2c(C(C)N(Cc3cccnc3)C(=O)Cc3ccc(F)c(C(F)(F)F)c3)nc3ncccc3c2=O)cc1 (stereo not drawn)
Potency [1]: inactive

COCc1c(Cl)ccc2c1CC[C@H]2c1ncc[nH]1
Potency [1]: inactive

C[C@@H](Nc1ncnc2[nH]c(-c3ccc(O)cc3)cc12)c1ccccc1
Potency [1]: 8.2 µM (active)

Cc1ccccc1C(C(=O)NC1CCCCC1)N(C(=O)Cn1cnc2ccccc21)c1cccc(F)c1 (stereo not drawn)
Potency [1]: 23.1 µM (active)

NS(=O)(=O)c1ccc(N2CCN(CC[C@@H]3OCCc4ccccc43)CC2)cc1
Potency [1]: inactive

CCC(C)/C=C(C)/C=C/C1=CC2=C(Cl)C(=O)C(C)(OC(C)=O)C(=O)C2(O)C(OC)O1 (stereo not drawn)
Potency [1]: inactive

CCCOc1ccc2nc(NC(=O)OC)sc2c1
Potency [1]: 5.8 µM (active)

C=C1/C(=C/C=C2\CCC[C@]3(C)[C@@H]([C@H](C)/C=C/[C@H](O)C4CC4)CC[C@@H]23)C[C@@H](O)C[C@@H]1O
Potency [1]: inactive

O=C(O)c1cc(N(Cc2ccc(C3CCCCC3)cc2)C(=O)c2ccc(Oc3ccccc3)cc2)ccc1O
Potency [1]: inactive

O=C1O[C@H]2[C@H](O)[C@@H]1OC(O)[C@H]2O (stereo partly drawn)
Potency [1]: inactive

CC(=O)c1c(C)cc2cccc(O)c2c1O[C@@H]1O[C@H](CO)[C@@H](O)[C@H](O)[C@H]1O
Potency [1]: inactive

C=CC(=O)Nc1cccc(Nc2nc(Nc3ccc(OCCOC)cc3)ncc2F)c1
Potency [1]: 7.31 µM (active)

Nc1nc(NC2CC2)cc(-c2cccc(Cl)c2Cl)n1
Potency [1]: 6.51 µM (active)

C=C1C(=O)OC2/C=C(\CO)CC/C=C(\C=O)C(O)C(OC(=O)C(C)CC)C12 (stereo not drawn)
Potency [1]: inactive

CC(C)(C)c1ccc2c(c1)CC[C@H]2NC(=O)Nc1cccc2[nH]ncc12
Potency [1]: inactive

CC1(C)C2CC[C@]3(C)[C@H](C(=O)C=C4[C@@H]5C[C@@](C)(C(=O)O)CC[C@]5(C)CC[C@]43C)[C@@]2(C)CC[C@@H]1O[C@H]1O[C@H](C(=O)O)[C@@H](O)[C@H](O)[C@H]1O[C@@H]1O[C@H](C(=O)O)[C@@H](O)[C@H](O)[C@H]1O (stereo partly drawn)
Potency [1]: inactive

C=CC(C)(C)C12CC3C(=O)N4C(CC5(C(C)(C)C=C)c6ccccc6NC45)C(=O)N3C1Nc1ccccc12 (stereo not drawn)
Potency [1]: inactive

CC(=O)O[C@@H]1C[C@@]2(C)C(CC[C@]3(C)C2CC=C2C4CC(C)(C)CC[C@]4(C(=O)O)CC[C@]23C)C(C)(C)[C@H]1O (stereo partly drawn)
Potency [1]: inactive

COc1cc(NC(=O)c2cccc(-n3cc(NC(=O)Nc4cccc(C)c4)cn3)c2)cc(OC)c1OC
Potency [1]: inactive

CO[C@H]1O[C@@H]2O[C@@]3(C)CCC4[C@H](C)CCC([C@H]1C)[C@]42OO3 (stereo partly drawn)
Potency [1]: inactive

CCOc1ccc(Cc2nc(-c3c(C)nc4ccccn34)cs2)cc1
Potency [1]: 0.0184 µM (active)

CC1CCC(=O)CC(SCC(O)C(=O)O)CCC(=O)O1 (stereo not drawn)
Potency [1]: inactive

Cc1ccc(C)c(-c2cc(C(F)(F)F)nn2-c2ccc(S(N)(=O)=O)cc2)c1
Potency [1]: 23.1 µM (active)

O=C(NCc1ccc(OC(F)(F)F)cc1)C1c2c(F)cccc2C(=O)N1CCc1ccccn1 (stereo not drawn)
Potency [1]: inactive

C/C(=C(/CCO)SSCC1CCCO1)N(C=O)Cc1cnc(C)nc1N (stereo not drawn)
Potency [1]: inactive

CC(O)(C(=O)O)C1CCC2(C)C1CCC1(C)C2CCC2C3(C)CCC(O)C(C)(COC4OC(CO)C(O)C(O)C4O)C3CCC21C (stereo not drawn)
Potency [1]: inactive

NS(=O)(=O)c1ccc(NC(=O)Nc2ccc(F)cc2)cc1
Potency [1]: inactive

COCC1=C(C(=O)OC(C)OC(=O)OC(C)C)N2C(=O)[C@@H](NC(=O)/C(=N\OC)c3csc(N)n3)[C@H]2SC1 (stereo partly drawn)
Potency [1]: inactive

C=C(C)C1CC(O)C(C)C12CC(O)C1(C)OC1C2O (stereo not drawn)
Potency [1]: 3.66 µM (active)

C=C1C(=O)OC[C@@H]1C/C=C(\C)CC1CC(C)C(=O)O1 (stereo partly drawn)
Potency [1]: inactive

CC1(C)CCC2(C(=O)OC3OC(COC4OC(CO)C(O)C(O)C4O)C(O)C(O)C3O)CCC3(C)C(=CCC4C5(C)CCC(OC6OCC(O)C(O)C6O)C(C)(C)C5CCC43C)C2C1O (stereo not drawn)
outcome [1]: inactive [at 9.29 µM]

CC(=O)O[C@@H]1C2=C(O)C(=O)[C@](C)(OC(C)=O)C(=O)C2=CO[C@@]12O[C@@H](C)CC[C@H]2OC(C)=O
Potency [1]: inactive

CCN1CCC[C@@H]1CNC(=O)c1ccc2c(c1)NC(=O)c1cccc(C)c1S2
Potency [1]: inactive

N#Cc1ccc(-c2ccc(S(=O)(=O)Nc3cccc(N)n3)cc2)cc1
Potency [1]: inactive

CN(C)C(=O)NC1(c2ccccc2)CCN(CCC[C@]2(c3ccc(Cl)c(Cl)c3)CCCN(C(=O)c3ccccc3)C2)CC1
Potency [1]: 18.4 µM (active)

NCCCC(=O)O
outcome [2]: inactive
Potency [3]: inactive
outcome [4]: inactive

CN[C@H]1CC[C@@H](c2ccc(Cl)c(Cl)c2)c2ccccc21
outcome [2]: inactive
Potency [3]: 14.7 µM (active)
outcome [5]: inactive
outcome [6]: inactive
outcome [7]: inactive
outcome [4]: inactive
Potency [8]: 23.7 µM (active)
Potency [9]: 23.7 µM (active)
Potency [10]: 10.9 µM (active)

Oc1cccc(-c2c3nc(c(-c4cccc(O)c4)c4ccc([nH]4)c(-c4cccc(O)c4)c4nc(c(-c5cccc(O)c5)c5ccc2[nH]5)CC4)C=C3)c1
Potency [8]: 21.1 µM (active)
